Data: the supplement of paper PMC13380429

System: Vero E6 infected with SARS-CoV-2
Assay: inhibition of SARS-CoV-2 cytopathic effect; higher = more antiviral protection, active = above 15
Conditions: 48 h

Measured: inhibition of SARS-CoV-2 cytopathic effect

O=C(CCCCC(=O)Nc1c(I)cc(I)c(C(=O)O)c1I)Nc1c(I)cc(I)c(C(=O)O)c1I [iodipamide]
inactive: 1 nM -2.81% | 8.33 nM -3.21% | 100 nM -1.82% | 833.33 nM -3.34% | 10000 nM 0.05%

O=C(NCCCCN1CCN(c2cccc(Cl)c2Cl)CC1)c1ccc2c(c1)Cc1ccccc1-2
inactive: 1 nM 0.39% | 8.33 nM 2.85% | 100 nM -2.31% | 833.33 nM -1.17% | 10000 nM -3.44%

CCCN(CCC)CCc1ccc(OC)c(OCCc2ccccc2)c1
inactive: 1 nM -1.09% | 8.33 nM -0.82% | 100 nM 0.93% | 833.33 nM 0.13% | 10000 nM -2.05%

CC(C)(C)NS(=O)(=O)c1cncc(-c2cc(F)c3nc(N)nn3c2)c1
inactive: 1 nM 3.23% | 8.33 nM 2.61% | 100 nM -1.19% | 833.33 nM 0.27% | 10000 nM 0.39%

O=C(/C=C/c1ccccc1)NCCO [brolitene]
inactive: 1 nM -0.76% | 8.33 nM -1.09% | 100 nM -0.6% | 833.33 nM -2.74% | 10000 nM 1.92%

CC(C)Oc1ccc2c(=O)c3cc(C(=O)O)ccc3oc2c1
inactive: 1 nM -2.35% | 8.33 nM -1.43% | 100 nM -1.13% | 833.33 nM -1.68% | 10000 nM -1%

Cn1ncc(Cl)c1-c1cc(C(=O)N[C@H](CN)Cc2cccc(F)c2)sc1Cl
inactive: 1 nM 0.2% | 8.33 nM -1.05% | 100 nM -0.95% | 833.33 nM -0.24% | 10000 nM -2.44%
